# From PubChem BioAssay (NCATS)
# Records with an inconclusive call do not appear. Values without a mark were called inactive. Active and inactive are the calls of the source. Calls follow the shape of the dose curve; as a rule, active = well fitted inhibition curve with a large enough effect; inconclusive = small, poorly fitted or top-dose-only effect; inactive = flat fitted curve, though single readings scatter.
# Tested on: HEK293
# Experiment: Cytotoxic Profiling of Annotated Libraries Using Quantitative High-Throughput Screening (AID 1296008); also: nearly all actives have a fitted effect of over 60% in size
# Details: Five cell lines viability, CellTiter-Glo ATP luminescence, 48-72 h; max response: stronger effect = lower value
# Procedure, shortened: (§1)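 Compounds were pin-transferred onto cells and incubated 48 or 72 hr at 37 degree Celsius, 95% humidity. CellTiter-Glo was added, plates sat 10 min at room temperature, then ATP-coupled luminescence was imaged as the viability read-out.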
# % is scaled to controls: 0 for no effect and ±100 for the full control effect.
SMILES,max response [%],outcome
Cc1ccc(/C=N/n2c(-c3ccccc3)csc2=S)cc1,1.19,
Cc1cccc(C)c1NC(=O)c1cc(S(N)(=O)=O)c(Cl)cc1O,,inactive
C[C@]12CCC(=O)C=C1CC[C@@H]1[C@@H]2[C@@H](O)C[C@@]2(C)[C@H]1CC[C@]2(O)C(=O)COC(=O)CCC(=O)O,3.66,
OCc1cccnc1,-2.02,
O=C(CO)[C@@H](O)[C@H](O)[C@@H](O)CO,,inactive
CCc1cc(S(=O)(=O)O)c2cc(C(C)C)cccc1-2,-0.992,
O=C(O)[C@H](O)[C@@H](O)[C@H](O[C@@H]1O[C@H](CO)[C@H](O)[C@H](O)[C@H]1O)[C@H](O)CO,,inactive
Cc1cc(O)c2c(O)c3c(O)cccc3cc2c1,-2.16,
CCC(C(=O)NC(=O)NC(C)=O)c1ccccc1 (stereo not given),-0.744,
CO/N=C(/C(=O)N[C@@H]1C(=O)N2C(C(=O)OCOC(=O)C(C)(C)C)=C(C)CS[C@H]12)c1csc(N)n1,4.75,
CC1(C)S[C@@H]2[C@H](NC(=O)C(c3ccccc3)S(=O)(=O)O)C(=O)N2[C@H]1C(=O)O (stereo not given in full),-0.254,
C=CC[N+]1([C@H]2C[C@H]3[C@@H]4CC[C@H]5C[C@H](OC(C)=O)[C@@H](N6CCCCC6)C[C@]5(C)[C@H]4CC[C@]3(C)[C@H]2OC(=O)CC)CCCCC1,0.459,
CCOc1ccc(NS(=O)(=O)c2ccc(N)cc2)nn1,,inactive
CCOC(=O)c1ccc(OCCN2C[C@H](O)[C@@H](O)[C@H](O)[C@H]2CO)cc1,-10.3,
Cc1ccc(O)cc1,0.45,
O=P(O)(O)OCC(O)CO (stereo not given),-2.36,
COc1ccccc1OCC1CNC(=O)O1 (stereo not given),2.95,
CN(C(=O)C(Cl)Cl)c1ccc(OC(=O)c2ccco2)cc1,-3.53,
C[C@@]12CCC[C@H]1[C@@H]1CC[C@H]3C[C@@H](O)CC[C@]3(C)[C@H]1CC2,,inactive
O=C(O)CNC(=O)CNC(=O)CNC(=O)CSC(=O)c1ccccc1,-4.78,
CCN1CCN(C(=O)N[C@@H](C(=O)N[C@@H]2C(=O)N3[C@@H]2SC(C)(C)[C@H]3C(=O)O)c2ccccc2)C(=O)C1=O,-1.44,
CC(=O)OCC(=O)[C@@]1(O)CCC2C3CCC4=CC(=O)CC[C@]4(C)C3[C@@H](O)C[C@@]21C (stereo not given in full),2.9,

# Tested on: HaCat
# Experiment: as above
# Details: Five cell lines viability, CellTiter-Glo ATP luminescence, 48-72 h; max response: stronger effect = lower value
# Procedure, shortened: as §1
SMILES,outcome,max response [%]
CC(C)(C)C(=O)OCOC(=O)C1N2C(=O)CC2S(=O)(=O)C1(C)C (stereo not given),inactive,
CN1C(CSCC(F)(F)F)Nc2cc(Cl)c(S(N)(=O)=O)cc2S1(=O)=O (stereo not given),,4.02
COc1ccccc1N1CCN(CCN2C(=O)CC3(CCCC3)CC2=O)CC1,inactive,
Nc1nnnn1-c1ccccc1,,-26.2
C=CCOc1cc(Cl)ccc1C(=O)NCCN(CC)CC,inactive,
OCCCc1ccccc1,,-3
CC(=O)N(CC(O)CO)c1c(I)c(C(=O)NCCO)c(I)c(C(=O)NCC(O)CO)c1I (stereo not given),inactive,
CN1C(=O)CC(C)(c2ccccc2)C1=O (stereo not given),inactive,
CC(C(=O)O)c1ccc(/C=C2\CCCCC2=O)cc1 (stereo not given),inactive,
O=C(COCCOCCOCC(=O)Nc1c(I)cc(I)c(C(=O)O)c1I)Nc1c(I)cc(I)c(C(=O)O)c1I,inactive,
CCO[C@H](Cc1ccc(OCCc2ccc(OS(C)(=O)=O)cc2)cc1)C(=O)O,inactive,
O=C(OCC1(COC(=O)c2cccnc2)CCCC(COC(=O)c2cccnc2)(COC(=O)c2cccnc2)C1O)c1cccnc1,inactive,
OC(CCCN1CCCCC1)(c1ccccc1)c1ccccc1,,-16
C1=CC2C3C=CC(C3)C2C1 (stereo not given),,-9.73
C[N+]1(CC2COC(c3ccccc3)(c3ccccc3)O2)CCCCC1 (stereo not given),,-14.4
CC(C)=CCC/C(C)=C/CC/C(C)=C/CCC(=O)OC/C=C(\C)CCC=C(C)C,inactive,
Cc1ccc(/C=N/n2c(-c3ccccc3)csc2=S)cc1,inactive,
Cc1cccc(C)c1NC(=O)c1cc(S(N)(=O)=O)c(Cl)cc1O,inactive,
C[C@]12CCC(=O)C=C1CC[C@@H]1[C@@H]2[C@@H](O)C[C@@]2(C)[C@H]1CC[C@]2(O)C(=O)COC(=O)CCC(=O)O,,-3.29

SMILES,outcome,max response [%]
OCc1cccnc1,,3.51
O=C(CO)[C@@H](O)[C@H](O)[C@@H](O)CO,,3.88
CCc1cc(S(=O)(=O)O)c2cc(C(C)C)cccc1-2,,0.42
O=C(O)[C@H](O)[C@@H](O)[C@H](O[C@@H]1O[C@H](CO)[C@H](O)[C@H](O)[C@H]1O)[C@H](O)CO,inactive,
Cc1cc(O)c2c(O)c3c(O)cccc3cc2c1,inactive,
CCC(C(=O)NC(=O)NC(C)=O)c1ccccc1 (stereo not given),inactive,
CO/N=C(/C(=O)N[C@@H]1C(=O)N2C(C(=O)OCOC(=O)C(C)(C)C)=C(C)CS[C@H]12)c1csc(N)n1,inactive,
CC1(C)S[C@@H]2[C@H](NC(=O)C(c3ccccc3)S(=O)(=O)O)C(=O)N2[C@H]1C(=O)O (stereo not given in full),,-6.19
C=CC[N+]1([C@H]2C[C@H]3[C@@H]4CC[C@H]5C[C@H](OC(C)=O)[C@@H](N6CCCCC6)C[C@]5(C)[C@H]4CC[C@]3(C)[C@H]2OC(=O)CC)CCCCC1,,4.73
CCOc1ccc(NS(=O)(=O)c2ccc(N)cc2)nn1,,1.89
CCOC(=O)c1ccc(OCCN2C[C@H](O)[C@@H](O)[C@H](O)[C@H]2CO)cc1,,-6.67
Cc1ccc(O)cc1,inactive,
O=P(O)(O)OCC(O)CO (stereo not given),,0.361
COc1ccccc1OCC1CNC(=O)O1 (stereo not given),,-20.6
CN(C(=O)C(Cl)Cl)c1ccc(OC(=O)c2ccco2)cc1,inactive,
C[C@@]12CCC[C@H]1[C@@H]1CC[C@H]3C[C@@H](O)CC[C@]3(C)[C@H]1CC2,,2.53
O=C(O)CNC(=O)CNC(=O)CNC(=O)CSC(=O)c1ccccc1,,-1.1
CCN1CCN(C(=O)N[C@@H](C(=O)N[C@@H]2C(=O)N3[C@@H]2SC(C)(C)[C@H]3C(=O)O)c2ccccc2)C(=O)C1=O,inactive,
CC(=O)OCC(=O)[C@@]1(O)CCC2C3CCC4=CC(=O)CC[C@]4(C)C3[C@@H](O)C[C@@]21C (stereo not given in full),,3.13
